# High-throughput results deposited in PubChem by National Center for Advancing Translational Sciences (NCATS).
# The sample as a whole holds a higher share of hits than the screen did.
# LmPK inh – LmPK (Leishmania mexicana) enzyme inhibition; Potency, µM (top dose mostly 57.5 µM), most hits filed as inhibitors; 290,000 tested, 0.37% active; purified LmPK, Kinase-Glo ATP luminescence, 1 h; Q27686
# Target sequence (Q27686 whole entry, looked up): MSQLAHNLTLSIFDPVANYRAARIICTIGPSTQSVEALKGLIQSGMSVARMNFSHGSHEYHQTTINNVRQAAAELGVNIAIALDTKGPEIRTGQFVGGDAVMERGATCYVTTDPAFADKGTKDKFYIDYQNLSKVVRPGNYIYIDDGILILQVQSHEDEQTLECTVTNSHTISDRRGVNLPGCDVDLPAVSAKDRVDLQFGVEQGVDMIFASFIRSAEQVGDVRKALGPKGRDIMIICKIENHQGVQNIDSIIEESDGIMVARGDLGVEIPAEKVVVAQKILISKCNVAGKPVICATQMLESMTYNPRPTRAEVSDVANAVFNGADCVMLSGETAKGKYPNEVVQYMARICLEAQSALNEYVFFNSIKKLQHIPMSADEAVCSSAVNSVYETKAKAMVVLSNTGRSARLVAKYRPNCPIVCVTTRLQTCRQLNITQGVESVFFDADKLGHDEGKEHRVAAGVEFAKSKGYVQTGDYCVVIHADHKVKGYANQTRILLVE
#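 Pyruvate kinase activity monitored as ATP production (luciferase luminescence). Conditions: 0.1 nM enzyme, 0.5 mM PEP, 0.1 mM ADP, 1 h, RT; normalized against uninhibited and no-enzyme wells.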
# Cycloheximide cs – counter-screen hit for Shiga toxin inhibitors, cycloheximide; cell reporter, cycloheximide protein synthesis inhibition counterscreen; max response, %; 300,000 tested, 12% active; AID 2314; in the data active = max response mostly above about 13%, no sharp cut-off; inactive = mostly below about 14%; also: read at 38.3 µM for the half of the compounds with a filed dose
# Giardia FBPA inh – blocks Giardia fructose-bisphosphate aldolase activity | A8B2U2 | AID 2451 | purified Giardia FBPA | 290,000 tested, 0.71% active | Potency, µM (highest dose often 59.6 µM), most hits filed as inhibitors; also: nearly all actives have a fitted effect of over 55% in size
#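 40 nM FBPA preincubated 10 min at RT with compound (up to 57.5 uM final), then substrate plus GAPDH/TPI/NAD/arsenate coupling and diaphorase/resazurin added. Fluorescence read after 20 min at RT, 525/598 nm.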
# RE007 growth inh – less growth of the S. pombe RE007 Vpr strain; AID 651644; S. pombe RE007 Vpr strain, BacTiter-Glo ATP luminescence, 24 h; Potency, µM (series often up to 92.2 µM), hits mostly inhibitors; 360,000 tested, 0.21% active; active = well fitted falling curve with a large enough effect; inconclusive = small, poorly fitted or top-dose-only effect; inactive = no such curve, though single readings can be large or run the other way; also: nearly all actives have a fitted effect of over 50% in size
#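 Fission yeast RE007 carrying one integrated HIV-1 vpr copy, seeded at OD 0.01 in PMG+AL medium with 23 nL pinned compound. Grown 24 h at 30 degrees; viability read by BacTiter-Glo luminescence after 5 min.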
# Shiga toxin inh – Shiga toxin inhibition | Vero cells, Shiga toxin protein synthesis inhibition reporter | inhibition, % at 38.7 µM | 290,000 tested, 9.2% active; in the data active = inhibition mostly above about 28%, no sharp cut-off; inactive = mostly below about 43%
# Tb PYK inh – blocks Trypanosoma brucei pyruvate kinase; 410,000 tested, 0.12% active; TbPYK enzyme, Kinase-Glo Plus ATP luminescence, 45 min; Potency, µM (doses to about 76.8 µM), most hits filed as inhibitors; AID 624173; also: nearly all actives have a fitted effect of over 50% in size
#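 Enzyme and substrate buffer are dispensed first and compound is pin-transferred. ADP at 130 uM final then starts the reaction, which runs 45 min at room temperature. Detection reagent is added for 10 min before luminescence is imaged.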
# Hits are given with their value; – = inactive; ? = inconclusive; · = not tested or not shown; [ ] = another dose, or the depositor's remark. Unless noted, calls follow the shape of the dose curve; as a rule, active = well fitted curve in the direction sought with a large enough effect; inconclusive = small, poorly fitted or top-dose-only effect, or another doubt; inactive = no such curve, though single readings can be large; an effect the other way counts as inactive or inconclusive.
SMILES,LmPK inh,Cycloheximide cs,Giardia FBPA inh,RE007 growth inh,Shiga toxin inh,Tb PYK inh
CC(=O)N1CCN(c2ccccc2NC(=O)c2ccc(Br)o2)CC1,–,–,·,–,–,–
COc1ccc(OC)c(-c2noc(CSc3nnc(-c4ccccc4)n3-c3ccccc3)n2)c1,·,·,·,·,·,–
C/C=C/OC(=O)NC(c1ccccc1)[C@@]1(C(=O)OC)CCCC1=O (some centres not stated),·,·,–[12.9 µM],·,·,·
COc1ccccc1-c1ccc(SCc2ccc(C)cc2)nn1,–,32.2,–,–,76.4,–
c1ccc(N2CCCCC2)c(Nc2nc3ccccc3n3cnnc23)c1,–,–,–,–,–,–
COc1ccc(Oc2ncc3nc(C)c(=O)n(C[C@H]4CCCO4)c3n2)cc1,·,·,–,·,·,·
CC(C)Oc1cccc(C2CC(=O)Nc3cc4c(cc32)OCO4)c1 (configuration not stated),·,·,·,·,·,–
COC(=O)c1ccc(/C=C/C(=O)O)cc1,–,–,–,–,–,–
CCOc1cc(N2CCOCC2)c(OCC)cc1NC(=O)C(C)C,–,–,?,–,–,–
COC(=O)c1ccc(CN2[C@@H]3C[C@@H](O)CC[C@@H]3C[C@H]2C(=O)OC)cc1,·,·,–,·,·,·
Cc1ccccc1Cn1cc(NC(=O)c2nn(C)cc2Cl)cn1,–,–,–,–,28,–
O=C(Nc1ccc(F)c(Cl)c1)C1CCN(S(=O)(=O)c2ccc3[nH]c(=O)ccc3c2)CC1,·,·,·,·,·,–
O=C(O)CCCNC(=O)/C=C/c1ccco1,–,–,–,–,–,–
CCc1cccc(C)c1NC(=O)C1CCCN1S(=O)(=O)c1cccc2nsnc12 (configuration not stated),·,·,·,·,·,–
O=C(CNC(=O)c1ccc([N+](=O)[O-])cc1)c1ccccc1,–,46,–,–,95,–
CCn1c(=O)c2cc(C(=O)NCCc3cc(OC)ccc3OC)sc2c2ccccc21,·,·,·,·,·,–
COc1ccc2ccccc2c1C(=O)/C=C\c1ccoc1,–,–,?,–,–,–
COc1ccc(/C=C/c2nc(-c3ccccc3O)n[nH]2)cc1,–,70,–,?,74,–
CC(=O)OCC1OC(C#CC(C)(C)C)C=CC1OC(C)=O (configuration not stated),·,·,–[12.9 µM],·,·,·
COc1ccccc1NC(=S)Nc1ccc2cn[nH]c2c1,–,16,?,–,47,–
O=C1C=C(Nc2ccccc2C(=O)O)c2ccccc2C1=O,–,–,1.58µM,–,–,–
CCOc1ccc(Nc2nc(Cc3nnc(SCC(=O)c4ccc(C)c(C)c4)o3)cs2)cc1,–,21,–,–,–,–
CCc1ccc(Nc2nnc(SCC(=O)Nc3cccnc3Cl)s2)cc1,–,19.9,–,–,30.2,–
CCC(=O)N1CCN(c2ccc(NC(=O)c3cccs3)cc2)CC1,–,15,–,–,68,–
Cc1cc(NC(=O)CCc2nc3cccnc3n2-c2ccccc2)ccc1Br,·,·,·,·,·,–
SMILES,LmPK inh,Cycloheximide cs,Giardia FBPA inh,RE007 growth inh,Shiga toxin inh,Tb PYK inh
CC(=O)Oc1ccc(/C=C2/Oc3ccccc3C2=O)cc1,–,32.4,–,–,49.3,–
CC(NC(=O)Nc1ccc(Cl)cc1)C1CCCO1 (configuration not stated),–,–,–,–,20,–
Cc1cccc(C2NC(=O)c3c(sc4c3CCN(C)C4)N2)c1O (configuration not stated),·,·,·,·,·,–
CCOC(=O)c1ccc(NC(=O)N2CCc3ccccc3C2)cc1,–,30.3,–,–,–,–
Fc1ccc(Nc2ccc(-c3ccc(F)cc3)nn2)cc1,–,50,–,–,63,–
CC/C(O)=N/S(=O)(=O)c1ccc(-c2c(-c3ccccc3)noc2C)cc1,·,·,·,·,·,–
Cc1ccccc1NC(=S)NNC(=O)c1ccoc1C,?,–,–,–,48.3,–
COc1ccc(NC(=S)Nc2cc(-c3ccccc3)[nH]n2)cc1Cl,–,20,–,–,–,–
c1ccc2[nH]c(NCc3ccc4c(c3)OCO4)nc2c1,–,34,–,–,63,–
CC1=CC(=NOC(=O)/C=C/c2ccccc2)C=C(C)C1=O,–,12.6,?,–,–,–
CCOc1ccc(C(=S)NC2CCCCC2)cc1,–,52,–,–,139,–
Cc1ccc(S(=O)(=O)NC(=O)Nc2cc(C(C)(C)C)on2)cc1,–,–,–,–,–,–
COc1ccc(CCNc2nc(SCc3cccc(Cl)c3)nc3ccccc23)cc1OC,·,·,·,·,·,–
COc1ccccc1NC(=O)c1ccccc1NC(=O)c1ccccc1C(=O)O,–,16,–,–,·,–
O=C(Cc1n[nH]c(=O)c2ccccc12)NC(c1ccccc1)c1ccccc1,–,16,–,–,–,–
COc1cccc(C(=O)Nc2ccc(NC(=O)C3CC=CCC3C(=O)O)cc2)c1 (configuration not stated),–,24,·,–,77,–
Cc1ccc(C2=NN(C(=O)c3ccco3)C(O)(C(F)(F)F)C2)cc1 (configuration not stated),–,14,–,–,37,–
Cc1nn(-c2ccccc2)c(N)c1N=Nc1ccc2ccccc2c1,–,39,–,–,56,–
COc1cccc(-c2coc3ccc(Br)cc3c2=O)c1,·,·,–,·,·,·
CC(=O)Nc1ccc(S(=O)(=O)NCC2CCC(C(=O)NCCc3ccc(C)cc3)CC2)cc1 (configuration not stated),·,·,·,·,·,–
Cc1ccc(C)c(CN2C(=O)c3ccccc3S(=O)c3ccc(C(=O)NCCc4ccc(Cl)cc4)cc32)c1 (configuration not stated),·,·,·,·,·,–
COc1ccccc1/C=C/C=N/n1c(-c2ccccn2)n[nH]c1=S,–,33.9,?,–,63.8,?
CN(C)c1cccc(NC(=O)Cc2ccc(F)cc2)c1,–,–,?,–,–,–
Cc1ccc(C(=O)NCc2ccc3c(c2)OCO3)cc1,–,12.6,–,–,–,–
COc1ccc(C(=O)NC(=O)Nc2cc(C)ccn2)cc1,?,34.2,–,–,76.8,–
CCN(CC)S(=O)(=O)c1cccc(C(=O)Nc2cc3oc4ccccc4c3cc2OC)c1,–,–,–,–,–,–
COc1ccc(C2CC(=O)c3cc(-c4nc(-c5ccc(C)cc5)cs4)c(=O)[nH]c3C2)cc1 (configuration not stated),·,·,·,·,·,–
Nc1c(NC(=O)CC[n+]2ccccc2)cccc1[N+](=O)[O-],–,46,–,–,96,–
O=C(Cn1c(=O)oc2cc(S(=O)(=O)N3CCCC3)ccc21)Nc1ccc(F)cc1F,·,·,·,·,·,–
